Measured values: PubChem BioAssay AID1159580 (chemical genetic matrix, 2015)
Where “and” joins values, the source holds several entries; their conditions need not be identical. Equal values may be shown once. The campaign covered roughly 5,500 compounds. About 2,000 (36%) were called active. Roughly 18% stayed inconclusive and do not appear here. No stated cut-off is given here; in the data, active means normalized growth mostly below about 0.91 (no sharp cut-off); inconclusive means no clear call, values can overlap the other calls; inactive means mostly above about 0.92. The list shows a part of the results.

Test: chemical genetic growth profiling, strain panel (AID 1159580);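 further: tested at 20 µM; growth read once vehicle control cultures reached saturation at 30 °C; 1 = growth at the plate median or of vehicle wells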
Conditions: S. cerevisiae deletion strains, growth OD

Measured: normalized growth

CC1(C)C2CC(=O)[C@]3(C)C(CC[C@@]4(C)[C@H](c5ccoc5)OC(=O)[C@H]5O[C@]543)[C@@]2(C)C(=O)C[C@H]1O (stereo not given in full)
inactive: locus YAL013W, strain DEP1, stronger effect = lower value 1.03 | locus YAL021C, strain ccr4, stronger effect = lower value 1.01 | locus YAL026C, strain drs2, stronger effect = lower value 1 | locus YAL030W, strain snc1, stronger effect = lower value 1.01 | locus YBL061C, strain skt5, stronger effect = lower value 1 | locus YBR009C, strain hhf1, stronger effect = lower value 0.992 | locus YBR021W, strain FUR4, stronger effect = lower value 0.995 | locus YBR023C, strain chs3, stronger effect = lower value 1.02 | locus YBR171W, strain sec66, stronger effect = lower value 1.01 | locus YBR229C, strain ROT2, stronger effect = lower value 1 | locus YBR231C, strain swc5, stronger effect = lower value 1 | locus YBR279W, strain paf1, stronger effect = lower value 1.01 | locus YCL011C, strain gbp2, stronger effect = lower value 1.02 | locus YCL016C, strain dcc1, stronger effect = lower value 1.01 | locus YCL029C, strain bik1, stronger effect = lower value 1.01 | locus YCL061C, strain MRC1, stronger effect = lower value 1 | locus YCL069W, strain vba3, stronger effect = lower value 1.01 | locus YCR088W, strain abp1, stronger effect = lower value 1.01 | locus YDL005C, strain med2, stronger effect = lower value 1 | locus YDL035C, strain GPR1, stronger effect = lower value 0.975 | locus YDL040C, strain nat1, stronger effect = lower value 1 | locus YDL074C, strain BRE1, stronger effect = lower value 1.03 | locus YDL101C, strain DUN1, stronger effect = lower value 1.03 | locus YDL185W, strain tfp1, stronger effect = lower value 1.02 | locus YDL192W, strain arf1, stronger effect = lower value 1.01 | locus YDR001C, strain nth1, stronger effect = lower value 1 | locus YDR069C, strain doa4, stronger effect = lower value 0.995 | locus YDR101C, strain arx1, stronger effect = lower value 1 | locus YDR137W, strain rgp1, stronger effect = lower value 1.06 | locus YDR150W, strain NUM1, stronger effect = lower value 1 | locus YDR159W, strain sac3, stronger effect = lower value 1.01 | locus YDR162C, strain NBP2, stronger effect = lower value 0.983 | locus YDR195W, strain ref2 0.977 | locus YDR297W, strain sur2, stronger effect = lower value 1.01 | locus YDR318W, strain mcm21, stronger effect = lower value 1.01 | locus YDR334W, strain swr1, stronger effect = lower value 1.01 | locus YDR335W, strain msn5, stronger effect = lower value 0.999 | locus YDR388W, stronger effect = lower value 1.01 | locus YDR392W, strain spt3, stronger effect = lower value 1.01 | locus YDR502C, strain sam2, stronger effect = lower value 1.02 | locus YEL003W, strain gim4, stronger effect = lower value 1.01 | locus YEL037C, strain rad23, stronger effect = lower value 1 | locus YEL061C, strain CIN8 (second series), stronger effect = lower value 0.996 | locus YEL061C, strain CIN8, stronger effect = lower value 1 | locus YER015W, strain faa2, stronger effect = lower value 0.995 | locus YER016W, strain bim1, stronger effect = lower value 1.01 | locus YER110C, stronger effect = lower value 1.02 | locus YER111C, strain swi4, stronger effect = lower value 1.01 | locus YER155C, strain BEM2 (second series), stronger effect = lower value 1.02 | locus YER155C, strain BEM2, stronger effect = lower value 1 | locus YER167W, strain BCK2, stronger effect = lower value 0.993 | locus YFR010W, strain ubp6, stronger effect = lower value 0.997 | locus YGL078C, strain dbp3, stronger effect = lower value 1.01 | locus YGL086W, strain mad1, stronger effect = lower value 1.01 | locus YGL167C, strain pmr1, stronger effect = lower value 1.01 | locus YGL173C, strain kem1, stronger effect = lower value 1.02 | locus YGL227W, strain vid30, stronger effect = lower value 1.01 | locus YGL240W, strain doc1, stronger effect = lower value 1.03 | locus YGL248W, strain PDE1, stronger effect = lower value 1.03 | locus YGL253W, strain hxk2, stronger effect = lower value 1 | locus YGR078C, strain PAC10, stronger effect = lower value 1.03 | locus YGR135W, strain pre9, stronger effect = lower value 1.01 | locus YGR252W, strain gcn5, stronger effect = lower value 0.993 | locus YHR013C, strain ard1, stronger effect = lower value 1.01 | locus YHR027C, strain rpn1, stronger effect = lower value 1.01 | locus YHR030C, strain SLT2, stronger effect = lower value 0.992 and 1.02 | locus YHR079C, strain IRE1 (second series), stronger effect = lower value 1.02 | locus YHR079C, strain IRE1, stronger effect = lower value 1.02 | locus YHR094C, strain hxt1, stronger effect = lower value 1.02 | locus YHR129C, strain ARP1, stronger effect = lower value 1.01 | locus YHR142W, strain chs7, stronger effect = lower value 0.999 | locus YHR200W, strain rpn10, stronger effect = lower value 1.01 | locus YIL066C, strain RNR3, stronger effect = lower value 0.979 | locus YIL073C, strain SPO22, stronger effect = lower value 1.03 | locus YIL125W, strain kgd1, stronger effect = lower value 1.01 | locus YIR030C, strain dcg1, stronger effect = lower value 1.02 | locus YJL092W, strain hpr5, stronger effect = lower value 1 | locus YJL095W, strain BCK1 (second series), stronger effect = lower value 1.01 | locus YJL095W, strain BCK1, stronger effect = lower value 1.06 and 1.03 | locus YJL115W, strain asf1, stronger effect = lower value 1 | locus YJL129C, strain trk1, stronger effect = lower value 1.03 | locus YJL134W, strain LCB3, stronger effect = lower value 0.999 | locus YJL154C, strain vps35, stronger effect = lower value 1 | locus YJL164C, strain tpk1, stronger effect = lower value 1 | locus YJL166W, strain qcr8, stronger effect = lower value 1.01 | locus YJL168C, strain set2, stronger effect = lower value 1.01 | locus YJL187C, strain SWE1 (second series), stronger effect = lower value 1.05 | locus YJR043C, strain POL32, stronger effect = lower value 0.963 | locus YJR066W, strain TOR1, stronger effect = lower value 0.956 | locus YJR075W, strain HOC1, stronger effect = lower value 1.03 | locus YKL009W, strain mrt4, stronger effect = lower value 1.03 | locus YKL068W, stronger effect = lower value 1.01 | locus YKL085W, strain MDH1 (second series), stronger effect = lower value 1 | locus YKL085W, strain MDH1, stronger effect = lower value 1 | locus YKL160W, strain elf1, stronger effect = lower value 1.01 | locus YKL190W, strain CNB1, stronger effect = lower value 1.01 | locus YKR001C, strain vps1, stronger effect = lower value 1.05 | locus YKR026C, strain gcn3, stronger effect = lower value 1 | locus YKR091W, strain srl3, stronger effect = lower value 1 | locus YLL001W, strain dnm1, stronger effect = lower value 1.01 | locus YLL026W, stronger effect = lower value 1.01 | locus YLL041C, strain sdh2, stronger effect = lower value 0.998 | locus YLR027C, strain aat2, stronger effect = lower value 1.01 | locus YLR039C, strain RIC1, stronger effect = lower value 1.02 | locus YLR058C, strain SHM2, stronger effect = lower value 1.02 | locus YLR102C, strain apc9, stronger effect = lower value 1.02 | locus YLR113W, strain HOG1, stronger effect = lower value 0.981 | locus YLR221C, strain rsa3, stronger effect = lower value 1 | locus YLR258W, strain gsy2, stronger effect = lower value 1.01 | locus YLR262C, strain YPT6 (second series), stronger effect = lower value 0.982 | locus YLR262C, strain YPT6, stronger effect = lower value 1 | locus YLR268W, strain sec22, stronger effect = lower value 1.02 | locus YLR320W, strain mms22, stronger effect = lower value 1.01 | locus YLR330W, strain CHS5, stronger effect = lower value 1 | locus YLR342W, strain FKS1 (second series), stronger effect = lower value 0.988 | locus YLR342W, strain FKS1, stronger effect = lower value 1.01 | locus YLR357W, strain rsc2, stronger effect = lower value 0.994 | locus YLR370C, strain arc18, stronger effect = lower value 0.996 | locus YLR371W, strain rom2, stronger effect = lower value 1.02 | locus YLR384C, strain iki3, stronger effect = lower value 1.01 | locus YLR418C, strain cdc73, stronger effect = lower value 1.03 | locus YML016C, strain PPZ1, stronger effect = lower value 0.997 | locus YML032C, strain rad52, stronger effect = lower value 1.01 | locus YML120C, strain ndi1, stronger effect = lower value 1.01 | locus YML124C, strain tub3, stronger effect = lower value 1.01 | locus YMR058W, strain fet3, stronger effect = lower value 1 | locus YMR078C, strain ctf18, stronger effect = lower value 1.02 | locus YMR125W, strain sto1, stronger effect = lower value 1.02 | locus YMR129W, stronger effect = lower value 1.02 | locus YMR205C, strain PFK2, stronger effect = lower value 1 | locus YMR223W, strain ubp8, stronger effect = lower value 1.01 | locus YMR231W, strain pep5, stronger effect = lower value 1.01 | locus YMR263W, strain SAP30, stronger effect = lower value 1.04 | locus YMR307W, strain GAS1, stronger effect = lower value 1.04 | locus YNL067W, strain RPL9B, stronger effect = lower value 1.05 | locus YNL071W, strain lat1, stronger effect = lower value 1 | locus YNL153C, strain GIM3, stronger effect = lower value 1.04 | locus YNL183C, strain NPR1, stronger effect = lower value 0.962 | locus YNL209W, strain ssb2, stronger effect = lower value 0.997 | locus YNL233W, strain BNI4, stronger effect = lower value 1.04 | locus YNL248C, strain rpa49, stronger effect = lower value 1.02 | locus YNL250W, strain rad50, stronger effect = lower value 1.02 | locus YNL271C, strain bni1, stronger effect = lower value 1.01 | locus YNL298W, strain CLA4, stronger effect = lower value 1.02 | locus YNL307C, strain MCK1, stronger effect = lower value 1.02 | locus YNL322C, strain KRE1 (second series), stronger effect = lower value 1.03 | locus YNR049C, strain mso1, stronger effect = lower value 0.995 | locus YNR052C, strain pop2, stronger effect = lower value 1.02 | locus YOL012C, strain htz1 2.06 | locus YOL147C, strain pex11, stronger effect = lower value 1.02 | locus YOR001W, strain rrp6, stronger effect = lower value 0.995 | locus YOR061W, strain CKA2, stronger effect = lower value 0.999 | locus YOR069W, strain VPS5, stronger effect = lower value 1.01 | locus YOR070C, strain gyp1, stronger effect = lower value 1.01 | locus YOR080W, strain dia2, stronger effect = lower value 0.997 | locus YOR083W, strain WHI5, stronger effect = lower value 1.01 | locus YOR106W, strain vam3, stronger effect = lower value 1 | locus YOR136W, strain idh2, stronger effect = lower value 1.03 | locus YOR144C, strain elg1, stronger effect = lower value 1.01 | locus YOR184W, strain ser1, stronger effect = lower value 1.01 | locus YOR231W, strain MKK1, stronger effect = lower value 1.02 | locus YOR265W, strain rbl2, stronger effect = lower value 0.99 | locus YOR270C, strain vph1, stronger effect = lower value 0.948 | locus YOR290C, strain snf2, stronger effect = lower value 1.01 | locus YOR316C, strain cot1, stronger effect = lower value 1.01 | locus YPL051W, strain arl3, stronger effect = lower value 1.01 | locus YPL078C, strain atp4, stronger effect = lower value 1.01 | locus YPL106C, strain sse1, stronger effect = lower value 1.01 | locus YPL240C, strain hsp82, stronger effect = lower value 1.02 | locus YPL256C, strain CLN2, stronger effect = lower value 1.01 | locus YPR119W, strain clb2, stronger effect = lower value 1.01 | locus YPR141C, strain kar3, stronger effect = lower value 1.01 | locus YPR163C, strain tif3, stronger effect = lower value 1.01 | locus YPR167C, strain met16, stronger effect = lower value 1.01 | strain wtn01, stronger effect = lower value 1.02
